Out of some 48,000 compounds screened, about 13,000 (27%) showed an effect of 50% or more. The list shows a part of the results.

The test system of this assay is Wolbachia pipientis. The assay can be described thus: Anti-Wolbachia Cell-Based Screen. The class given is functional. Set-up: scale not given: in the data most compounds retested in dose-response had high values. The settings on record: 5 µM.
As for `CNC(=O)c1cccc(CNC(C)c2cc(Cl)ccc2OC)c1` (stereo unspecified), the “Percent Effect” value is given as 8.961%. The same measure for `CC(=O)N1CCC(C(=O)N2CCOC(CC3CCCCC3)C2)CC1` (stereo unspecified): -4.464%; for `COCCO[C@H]1CCN(C(=O)c2ccno2)[C@H]1Cc1cnn(C)c1`: -8.767%; for `Cc1cc(C)n(CC2CCCCN2CC(=O)Nc2cccnc2)n1` (stereo unspecified): -5.388%. Consider `Cn1nccc1CNC(=O)Nc1cc(C(F)(F)F)c[nH]c1=O`, for which the “Percent Effect” value was -6.749%. To `Cc1ccc(-c2cnc3n2CCN(C)C32CCN(CC3CC3)CC2)cc1.O=C(O)C(F)(F)F.O=C(O)C(F)(F)F.O=C(O)C(F)(F)F` belongs 0.5048%.

Consider `Cc1cccc(C(=O)N2CCC3(CC(C(=O)N(C)C(C)C)=NO3)C2)c1` (stereo unspecified), for which the “Percent Effect” value is reported as 115.7%.

For the molecule `CCN1C(=O)C(c2ccccc2)CC12CCN(CCO)CC2.O=C(O)C(F)(F)F` (stereo unspecified), the “Percent Effect” value is given as -6.556%. Regarding `CCC1CN(C(=O)COc2ccc(C)nc2)CCO1` (stereo unspecified), the “Percent Effect” value came to -3.761%. For `CN(C)C(=O)N[C@H]1CN(C2CCOCC2)[C@@H]2CCCO[C@H]12.O=C(O)C(F)(F)F`, the “Percent Effect” value is 16.52%. The same measure for `C[C@@H]1CN(C(=O)CCCN2CCOCC2)CC[C@@]1(O)C1CCC1`: -2.629%; for `COc1cc2[nH]c(=O)c(CN3CCCC3C)cc2c(OC)c1OC` (stereo unspecified): -17.42%; for `COCC(=O)N1CCCC1c1csc(Nc2cnccn2)n1` (stereo unspecified): 91.87%.

Regarding `CCC(CO)N(Cc1cccc(-n2cccn2)c1)Cc1cccs1` (stereo unspecified), the “Percent Effect” value is 3.193%. As to `CN(CC(=O)N(C)C1CCCCC1)Cc1nc2c(cnn2C)c(=O)[nH]1`, the “Percent Effect” value is 2.622%. On to `COc1ccc(N2CCN(C(=O)CCn3nccc3C)CC2(C)C)cc1`, for which the “Percent Effect” value is listed as -0.9656%. As to `COCCO[C@H]1CCN(Cc2cnn(C)c2)[C@H]1Cc1cccnc1`, the “Percent Effect” value was 86.22%. To `Cc1cc(C)c2cc(CNC(C)C)c3nn(C)c(=O)n3c2c1` belongs 117%. For `Fc1cccnc1CN1CCCCC1c1ccn2ccnc2n1` (stereo unspecified), the “Percent Effect” value is 6.686%. To `N#CC1(C(=O)Nc2ccc(OC(F)F)cc2)CCCC1` belongs -4.632%; to `CCNC(=O)CN1CCN(c2ccnc3c(F)ccc(F)c23)CC1`, 11.86%; to `CCc1nc(C2CCCN2C(=O)CCc2cscn2)no1` (stereo unspecified), 107.6%.

`CCCc1nc(NC2(COC)CCCC2)c2cnn(C)c2n1`: the “Percent Effect” value turned out to be 85.47%. As for `COc1c(CNC2CCN(C(=O)C3CC3)CC2)c(C(C)C)nn1C`, the “Percent Effect” value is reported as 2.531%.

As for `Brc1ccc(CNCc2nnc3n2CCCCC3)s1.Cl`, the “Percent Effect” value was -9.966%. To `COc1ccc(CN2C[C@@H](CN(C)C)[C@@H](CO)C2)cc1CN1CCCC1` belongs 7.819%; to `CNc1ncc(CN(C)C(=O)CCc2cc3n(n2)CCCNC3)cn1`, -7.945%. `CCOc1ccc(Cl)cc1CCNC(=O)N1CCCC(CO)C1` (stereo unspecified): the “Percent Effect” value is listed as 2.242%. Turning to `Cc1nonc1C(=O)N1CCc2c(ncn2CCc2ccccc2)C1`, the “Percent Effect” value is 7.043%. To `O=C(NCCOc1ccc(F)cc1)C1CCCN(C(=O)C2CC2)C1` (stereo unspecified) belongs -0.9975%; to `O=C(Cc1ccccn1)N1CCC2(CC1)CN(c1ncccn1)CCO2.O=C(O)C(F)(F)F.O=C(O)C(F)(F)F`, 8.931%; to `CN(CC1CCOC1)S(=O)(=O)c1cccc(C(=O)N2CCOCC2)c1` (stereo unspecified), 110.2%.

For `Cc1ccccc1N1CCCN(c2ccncn2)CC1`, the “Percent Effect” value is listed as -18.24%. As for `Cc1ncsc1CNC(=O)N(Cc1ccccc1)CC(C)(C)O`, the “Percent Effect” value stood at -10.76%. The same measure for `CCC(c1nc(C(C)C)nn1-c1ccccn1)n1cccn1` (stereo unspecified): 8.011%; for `Cc1cnc(C)c(N2CCC3(CCCN(C4CCOCC4)C3=O)C2)n1` (stereo unspecified): 106.2%.

These data come from ChEMBL document CHEMBL3988442, “University of Dundee, Small-Polar-MMV Screening Library” (2021).
